The structures appear in SMILES notation. Inconclusive results are not listed. Entries that show only a call come without a potency. Active and inactive are the calls of the source. Calls come from the whole dose curve.
Potency is the fitted concentration of half-maximal effect.

The test in a line: p53 small molecule agonists, cell-based qHTS assay with rat liver microsomes: qHTS cell viability counter screen (AID 1963580). Note: nearly all actives have a fitted effect of over 45% in size. Particulars: p53RE-bla HCT-116 + rat microsomes, ATP viability, 16 h; series mostly up to 66 µM. Summed up: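 Counter screen for cytotoxicity under metabolic activation: rat liver microsomes and NADPH, 0.5 mg/mL final each, added with compounds to p53RE-bla HCT-116 cells; 16 h at 37 C, then ATP luminescence read.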
In the case of `N#Cc1sc2c(=O)c3ccccc3c(=O)c=2sc1C#N`, the Potency was 16.2 µM (active).

Regarding `C=CC(=O)OCC`, the Potency result was “inactive”.

In the case of `Cc1c(Cl)c(=O)oc2cc(OP(=O)(OCCCl)OCCCl)ccc12`, the Potency result was “inactive”.

Regarding `O=C(CBr)Nc1ccc(Cl)cc1C(=O)c1ccccc1F`, the Potency entry was “inactive”.

Regarding `CC1=NNC(=O)N(/N=C/c2cccnc2)C1`, the Potency result is “inactive”.

For `[O-][Cl+3]([O-])([O-])O`, the Potency entry was “inactive”.

As to `CCn1cc[n+](C)c1` (tested in a mixture with another compound), the Potency result was “inactive”.

In the case of `CCOC(=O)C(Cl)Cc1cc(-n2nc(C)n(C(F)F)c2=O)c(F)cc1Cl` (stereo unspecified), the Potency entry was “inactive”.

Take `CSC(C)(C)/C=N/O`: the Potency entry was “inactive”.

For `C=CCC1(C(C)CC)C(=O)NC(=O)NC1=O` (stereo unspecified), the Potency result was “inactive”.

`CCOP(=O)(SC(C)CC)N1CCSC1=O` (stereo unspecified): the Potency entry is “inactive”.

On to `CCOP(=S)(OCC)Oc1cc(-c2ccccc2)on1`, for which the Potency entry was “inactive”.

As for `CCNP(=S)(OC)O/C(C)=C/C(=O)OC(C)C` (stereo unspecified), the Potency entry was “inactive”.

In the case of `COP(=O)(OC)O/C(C)=C/C(=O)N(C)C`, the Potency entry was “inactive”.

For the molecule `CCOC(=O)CCN(SN(C)C(=O)Oc1cccc2c1OC(C)(C)C2)C(C)C`, the Potency result was “inactive”.

In the case of `CN1C2CCC(C)(C)C1CC(OC(=O)C(O)(c1cccs1)c1cccs1)C2` (stereo unspecified), the Potency entry was “inactive”.

On to `O=C1OC(=O)C2C1C1(Cl)C(Cl)=C(Cl)C2(Cl)C1(Cl)Cl` (stereo unspecified), for which the Potency entry is “inactive”.

For the molecule `C[C@H](CN1CCOCC1)C(C(=O)N1CCCC1)(c1ccccc1)c1ccccc1`, the Potency result is “inactive”.

As to `NNCc1ccccc1`, the Potency entry is “inactive”.

With `ClC(Br)Br`, the Potency entry was “inactive”.

As for `C#CC(C)(C)O`, the Potency result was “inactive”.

In the case of `CNC(=O)O/N=C(\C)C(C)S(C)(=O)=O` (stereo unspecified), the Potency result is “inactive”.

In the case of `CCOC(=O)c1cn2nc(OP(=S)(OCC)OCC)cc2nc1C`, the Potency entry was “inactive”.

For `CC(C)(c1ccc(O)c(-c2ccccc2)c1)c1ccc(O)c(-c2ccccc2)c1`, the Potency was 20.4 µM (active).

`CCC1(c2ccccc2)C(=O)N(COC)C(=O)N(COC)C1=O`: the Potency entry is “inactive”.

On to `CCS(=O)(=O)CCSP(=O)(OC)OC`, for which the Potency result is “inactive”.

With `c1cc[n+]2c(c1)-c1cccc[n+]1CC2`, the Potency entry is “inactive”.

For the molecule `O=C(NC(O)C(Cl)(Cl)Cl)NC(O)C(Cl)(Cl)Cl` (stereo unspecified), the Potency entry is “inactive”.

For the molecule `CNC(=O)Oc1cccc(N=CN(C)C)c1`, the Potency result was “inactive”.

For `ClCc1ccccc1Cl`, the Potency result was “inactive”.

Take `CCOP(=S)(OCC)Oc1nc(Cl)n(C(C)C)n1`: the Potency result was “inactive”.

Consider `CCOP(=S)(OCC)Oc1ccc(Cl)cc1Cl`, for which the Potency result was “inactive”.

Take `CC(C)O.CC(C)O.OCCN(CCO)CCO.OCCN(CCO)CCO.[Ti]`: the Potency result is “inactive”.

In the case of `CNC(=O)O/N=C(/CSC)C(C)(C)C`, the Potency result is “inactive”.

As to `C/C=C/C=O`, the Potency result was “inactive”.

For `CNC(=O)Oc1ccccc1C(C)C`, the Potency entry is “inactive”.

Source of the values: PubChem BioAssay (Tox21).
